Several values for one entry are separate records, joined by “and”; a condition that tells them apart may be missing. Identical values can stand only once. Among all 260,000 compounds or so, about 1,500 (0.58%) were called active. Not shown: some 5% with an inconclusive outcome.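 The calls were made as follows: active = inhibition above a set limit at one or more doses, reproduced on every date tested; inconclusive = results disagree between test dates, or hit never tested in dose response; inactive = the rest.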 The list is a sample of the results. Potency and affinity values are given separately.

For the experiment, the target named is Virion infectivity factor (Human immunodeficiency virus type 1 group M subtype B (isolate BH10)) + Virion infectivity factor (Human immunodeficiency virus type 1 group M subtype B (isolate BRU/LAI)) + Virion infectivity factor (Human immunodeficiency virus type 1 group M subtype B (isolate PCV12)) + Virion infectivity factor (Human immunodeficiency virus type 1 group M subtype B (isolate HXB2)) + DNA dC->dU-editing enzyme APOBEC-3G (Homo sapiens) (UniProt P69720+P69721+P69722+P69723+Q9HC16). Description: HIV-1 Vif–A3G interaction blockers – biochemical, TR-FRET, GST-Vif 1-94, biotin-A3G peptide, dose response retest, primary screen (AID 1117319).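 Also: Vif residues 1-94 fused to GST binding biotinylated APOBEC3G peptide 110-148; 0% = full assay without inhibitor and 100% = GST in place of GST-Vif.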 To be noted: TR-FRET GST-Vif / biotin-A3G peptide binding; stronger effect = higher value. For orientation: TR-FRET usually uses a lanthanide donor and a delayed reading to cut background.
For the compound `Cc1ccc(C2N(c3ccccc3)C(=S)N3CCCN23)cc1` (stereo not drawn), the inhibition (in general, the change of the read-out against control, counted positive when it falls) was 19.3% (inactive).
The figure for `O=S(=O)(O)c1ccc(O)c2cc(Nc3ccccc3)ccc12` is -8.31% (inactive).
On to `O=C(O)c1cc(NS(=O)(=O)c2ccc3ccccc3c2)ccc1O`, for which the inhibition was -12.2% (inactive).
`O=C(O)c1cc2cc(S(=O)(=O)O)ccc2cc1O`: the inhibition was 26.7% (inactive).
The figure for `COc1ccccc1Nc1ccc2c(O)cc(S(=O)(=O)O)cc2c1` is 15.2% (inactive); for `CC(=O)Nc1ccc2c(O)cc(S(=O)(=O)O)cc2c1` it is 19.9% (inactive).
For `Nc1ccc(C(=O)Nc2ccc3c(O)cc(S(=O)(=O)O)cc3c2)cc1`, the inhibition is 29.1% (inactive).
Take `O=C(O)c1cc(S(=O)(=O)O)cc(Nc2c3ccccc3nc3ccccc23)c1O`: the inhibition was 5.42% (inactive).
For the compound `Nc1ccc(C(=O)Nc2ccc3cc(S(=O)(=O)O)ccc3c2)cc1`, the inhibition is 7.06% (inactive).
The result for `COc1ccccc1CNC(=O)CNC(=O)Cn1cnc2ccccc2c1=O` reads 8.94% (inactive); that for `COC(=O)c1c(NC(=O)C2(C)Cc3ccccc3C(=O)O2)sc2c1CCCC2` (stereo not drawn), 20.6% (inactive); that for `O=C(Nc1nnc(Cc2ccccc2)s1)C1CCC1`, 6.12% (inactive).
The result for `NC(=O)CN(N=Nc1cccc([N+](=O)[O-])c1)c1cccc([N+](=O)[O-])c1` reads 10.3% (inactive).
For `COc1ccccc1C(=O)NC(CCSC)C(=O)NNC(=O)c1ccc(F)cc1` (stereo not drawn), the inhibition was -6.52% (inactive).
In the case of `CCCN(C(=O)c1cc(S(=O)(=O)N(C)c2ccc(OCC)cc2)ccc1C)C1CCS(=O)(=O)C1` (stereo not drawn), the inhibition is 2.41% (inactive).
For the compound `Cc1nnc(SCC(=O)Nc2ccccc2)n1CCc1ccccc1`, the inhibition is -1.11% (inactive).
`CC1(C)CC(NS(=O)(=O)c2ccccc2)CC(C)(C)N1`: the inhibition is 13.5% (inactive).
The figure for `CC1(C)CC(NC(=O)C(c2ccccc2)c2ccccc2)CC(C)(C)N1` is -4.99% (inactive).
The figure for `CC(C)(C)c1cc(NC(=O)CCSc2nnc3ccccn23)cc(C(C)(C)C)c1` is -5.51% (inactive).
The figure for `O=C1CCC/C1=C/Nc1ccc(Cl)cc1` is -0.33% (inactive).
As to `O=C1/C(=C/Nc2ccc3c(c2)OCO3)CCc2ccccc21`, the inhibition is 27.2% (inactive).
The result for `O=C1CCCC/C1=C/Nc1ccc(C(=O)O)cc1` reads 28.3% (inactive); that for `O=C1/C(=C\c2ccc3c(c2)OCO3)CCC/C1=C/c1ccc2c(c1)OCO2`, 1.07% (inactive); that for `CC(C)(C)NC(=O)Cn1c(=O)c(=O)n(Cc2ccccc2)c2ccc(Cl)cc21`, -13.9% (inactive).
The figure for `NS(=O)(=O)c1ccc(NC(=S)N2CCN(c3ccc(Cl)c(Cl)c3)CC2)cc1` is -1.39% (inactive); for `Cc1ccc(-n2ncc3c(NCc4cccnc4)ncnc32)cc1C` it is -0.06% (inactive); for `CC(=O)Nc1ccc2c(COC(=O)CC3Sc4ccccc4NC3=O)cc(=O)oc2c1` (stereo not drawn) it is -2.31% (inactive).
As to `COCCN(C(=O)COC(=O)CCn1c(C)csc1=O)c1c(N)n(Cc2ccccc2)c(=O)[nH]c1=O`, the inhibition was 3.17% (inactive).
The result for `COC(=O)[C@@H](N)Cc1ccc(O)cc1` reads 1.26% (inactive); that for `COC(=O)C(N)Cc1ccc(O)c(O)c1` (stereo not drawn), 21.5% (inactive).
In the case of `CC(NC(=O)Cn1cnnn1)C12CC3CC(CC(C3)C1)C2` (stereo not drawn), the inhibition was -1.37% (inactive).
The result for `O=C(Cc1csc(N2CCOCC2)n1)N/N=C/c1ccccc1C(=O)O` reads 6.57% (inactive); that for `COc1ccc(/C=N/NC(=O)CCN2CCN(c3ccccc3)CC2)c(OC)c1OC`, 8.69% (inactive); that for `O=C(Cc1csc(N2CCOCC2)n1)N/N=C/c1ccc(Cl)cc1Cl`, -5.97% (inactive).
The figure for `O=C(CCN1CCN(c2ccccc2)CC1)N/N=C/c1ccccc1O` is -5.36% (inactive).
Consider `Cc1cccc(NC(=S)NCc2ccc(F)cc2)c1`, for which the inhibition was -7.76% (inactive).
Take `Cc1nn(C)c(Cl)c1C(=O)NCC(=O)O`: the inhibition was -8.59% (inactive).
The result for `CCN1CCCC1Cn1cnc2c([nH]c3cccc(Cl)c32)c1=O` (stereo not drawn) reads 32.2% (inactive); that for `Cc1ccc(S(=O)(=O)n2nc(OC(=O)c3ccco3)cc2N)cc1`, 7.76% (inactive); that for `COc1ccc(OC)c(NC(=O)COC(=O)c2ccc(S(=O)(=O)N3CCCCC3)cc2)c1`, -4.24% (inactive).
The result for `COc1ccc(OCCCC(=O)OC(C)C(=O)Nc2ccc(S(N)(=O)=O)cc2)cc1` (stereo not drawn) reads 1.05% (inactive).
The result for `CC1CCC(NC(=O)c2cc(Cl)nc3ccccc23)CC1` (stereo not drawn) reads -9.79% (inactive); that for `Cc1noc(/C=C/c2ccco2)c1S(=O)(=O)N1CCC(C(=O)N2CCc3ccccc32)CC1`, 10.8% (inactive).
Turning to `Cc1noc(/C=C/c2ccco2)c1S(=O)(=O)N1CCC(C(=O)N2CCc3ccccc3C2)CC1`, the inhibition is 26.3% (inactive).
For `CCOC(=O)c1c(C)[nH]c(C(=O)CSc2nnnn2-c2ccc(C)cc2)c1C`, the inhibition was -6.65% (inactive).
The result for `CCOc1cc(C)c(Cl)cc1S(=O)(=O)N(CC)CC` reads -2.91% (inactive).
With `CC1CCCN(S(=O)(=O)c2ccc(S(=O)(=O)NC(C)c3cccs3)cc2)C1` (stereo not drawn), the inhibition is -0.23% (inactive).
The result for `CCOc1ccc(NC(=O)CC(=O)Nc2ccc(OCC)cc2)cc1` reads 3.52% (inactive).
For the compound `COc1ccc(C(=O)NC2c3ccccc3-c3ccccc32)cc1`, the inhibition is 6.08% (inactive).
Consider `C=CCSc1nnc(Cc2c(C)[nH]c3ccccc23)o1`, for which the inhibition is 12.5% (inactive).
The figure for `Cc1[nH]c2ccccc2c1Cc1nnc(SCC(N)=O)o1` is 9.95% (inactive).
The figure for `Cc1ccc(CNC(=O)COC(=O)Cn2nc(C)c([N+](=O)[O-])c2C)cc1` is 2.03% (inactive).
Turning to `NC(=S)N=Nc1c(O)[nH]c2ccc(F)cc12`, the inhibition was 14.4% (inactive).
Take `Cc1ccc2[nH]c(O)c(N=NC(N)=S)c2c1`: the inhibition was 16.9% (inactive).
The figure for `CNC(=S)NNc1nncc2ccccc12` is -3.6% (inactive).
Consider `CC(C)n1cnc2c(=S)nc[nH]c21`, for which the inhibition is 14.2% (inactive).
The figure for `O=C(CSc1nnnn1-c1cccc2ccccc12)N1CCOCC1` is 10.1% (inactive); for `CC(C)C(C(=O)O)N1C(=O)/C(=C/c2cccn2C)SC1=S` (stereo not drawn) it is 5.17% (inactive).
For the compound `CC(=C\c1ccccc1)/C=C1/SC(=S)N(C(C(=O)O)C(C)C)C1=O` (stereo not drawn), the inhibition was -2.28% (inactive).
The figure for `CCC(C(=O)O)N1C(=O)/C(=C/c2cccn2C)SC1=S` (stereo not drawn) is 21.2% (inactive); for `CC(/C=C1\SC(=S)N(C(C(=O)O)C(C)C)C1=O)=C\c1ccccc1` (stereo not drawn) it is 9.15% (inactive); for `CN(CCC#N)C(=O)COC(=O)c1ccccc1OCc1ccccc1Cl` it is 23.6% (inactive).
Take `CCCCCCOc1ccc(N2C(=O)CC(N(CCc3ccc(S(N)(=O)=O)cc3)C(C)=O)C2=O)cc1` (stereo not drawn): the inhibition is -1.36% (inactive).
For `CN1/C(=C/C(=S)NC(=O)C2CCC2)C(C)(C)c2ccccc21`, the inhibition was 3.95% (inactive).
The result for `CCn1c(SCC(=O)NCc2cccs2)nnc1-c1cccs1` reads 2.35% (inactive).
The figure for `O=C(CCS(=O)(=O)c1ccc(Br)cc1)Nc1ccccc1Cl` is 24.5% (inactive); for `CCc1ccc(NC(=O)CCS(=O)(=O)c2ccc(Br)cc2)cc1` it is 11.1% (inactive).
The figure for `Cc1cccc(NC(=O)CCS(=O)(=O)c2ccc(Br)cc2)c1` is 3.92% (inactive).
Regarding `Cc1cccc(C)c1NC(=O)CCS(=O)(=O)c1ccc(Br)cc1`, the inhibition is -1.3% (inactive).
The result for `CCN(CC)c1ccc(NC(=O)CCS(=O)(=O)c2cccc3nsnc23)c(C)c1` reads 12.7% (inactive); that for `Cc1ccc(S(=O)(=O)CCC(=O)Nc2ccc(Br)cc2)cc1`, 21.8% (inactive); that for `CCOc1ccccc1NC(=O)CCN1CCN(S(=O)(=O)c2ccc(Br)cc2)CC1`, -2.68% (inactive) and -11.1% (inactive).
The result for `CCOc1ccc(NC(=O)CCS(=O)(=O)c2ccc(C)cc2)cc1` reads -2.94% (inactive); that for `O=C(CN(Cc1ccc(F)cc1)C(=O)CNS(=O)(=O)c1ccccc1)NCc1ccco1`, -1.61% (inactive).
The figure for `CC(=O)N1CCN(S(=O)(=O)c2ccc(Cl)cc2F)CC1` is -2.38% (inactive); for `CC(C)c1nc(SCC(=O)N2CC(=O)Nc3ccccc32)c2ccccc2n1` it is -15.6% (inactive).
With `C#CCOCCOCCOCCNc1nc(N2CCN(C(=O)[C@H](CO)n3cc([C@@H](N)C(C)C)nn3)CC2)nc(N2CCN(C(=O)[C@H](CCC(=O)O)n3cc([C@@H](N)CCCCN)nn3)CC2)n1`, the inhibition is 19.7% (inactive).
For `Cc1ccccc1-n1nc2c(c1NC(=O)c1cc3ccccc3o1)CS(=O)(=O)C2`, the inhibition is 0.92% (inactive).
On to `COc1ccc(F)cc1CN1CCN(C(=O)CCC(=O)Nc2nnc(C(C)C)s2)CC1`, for which the inhibition is 1.87% (inactive).
The result for `O=C(Nc1cccc(C(F)(F)F)c1)Oc1ccccc1N1CCOCC1` reads 4.5% (inactive).
The figure for `COc1ccc([N+](=O)[O-])cc1NC(=O)CCS(=O)(=O)c1ccc(Br)cc1` is 23.2% (inactive); for `COc1ccc(Cl)cc1NC(=O)CCS(=O)(=O)c1ccc(C)cc1` it is 0.29% (inactive).
The figure for `COC(=O)c1ccccc1NC(=O)CCS(=O)(=O)c1ccc(Br)s1` is -6.38% (inactive).
In the case of `Cc1ccccc1NC(=O)CCS(=O)(=O)c1ccc(Br)cc1`, the inhibition is 19.3% (inactive).
Regarding `CCNC(=O)CSc1nnc(-c2cc(-c3ccc(Cl)cc3)nc3ccccc23)o1`, the inhibition is -0.32% (inactive).
On to `O=C(OCc1cn([C@H]2CN(CC3CCCCC3)[C@@H](c3ccc(Cl)cc3)C[C@@H]2O)nn1)c1ccccc1`, for which the inhibition was -2.33% (inactive).
On to `CC1CCCCC1NC(=O)CSc1nnc(COc2ccc(Cl)cc2)o1` (stereo not drawn), for which the inhibition was 3.41% (inactive).
The result for `Cc1nc(-c2ccc(S(=O)(=O)Nc3ccc(Br)cc3Cl)s2)cs1` reads -10.4% (inactive); that for `O=C(NCCCCNC(=O)C(F)(F)F)C(F)(F)F`, 0.85% (inactive); that for `O=C(NCCCCCCCCCNC(=O)C(F)(F)F)C(F)(F)F`, 3.63% (inactive).
With `O=C(COC(=O)CNC(=O)c1ccc(Br)o1)Nc1ccccc1OC(F)F`, the inhibition was 6.47% (inactive).
The figure for `CCOC(=O)COc1nc(-c2ccc(C)cc2)cc(-c2ccco2)c1C#N` is -6.28% (inactive); for `CCOC(=O)COc1nc(-c2ccccc2)cc(-c2ccco2)c1C#N` it is 4.55% (inactive).
